Bioassay records as filed in PubChem BioAssay.
The full list was thinned out, with hits kept by preference.
ROCK2 blocker: blocks human Rho kinase 2 activity | purified ROCK2, Kinase-Glo ATP depletion luminescence | inhibition, % at 6 µM | hit rate 0.35% among 60,000 | AID 604;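 active means inhibition above the screen-wide mean inhibition plus 3 SD, cut at about 18% in these data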;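 further: plate controls were DMSO wells for no effect and Y-27632 control wells after no-enzyme background subtraction for full effect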
Target sequence (O75116 whole entry, looked up): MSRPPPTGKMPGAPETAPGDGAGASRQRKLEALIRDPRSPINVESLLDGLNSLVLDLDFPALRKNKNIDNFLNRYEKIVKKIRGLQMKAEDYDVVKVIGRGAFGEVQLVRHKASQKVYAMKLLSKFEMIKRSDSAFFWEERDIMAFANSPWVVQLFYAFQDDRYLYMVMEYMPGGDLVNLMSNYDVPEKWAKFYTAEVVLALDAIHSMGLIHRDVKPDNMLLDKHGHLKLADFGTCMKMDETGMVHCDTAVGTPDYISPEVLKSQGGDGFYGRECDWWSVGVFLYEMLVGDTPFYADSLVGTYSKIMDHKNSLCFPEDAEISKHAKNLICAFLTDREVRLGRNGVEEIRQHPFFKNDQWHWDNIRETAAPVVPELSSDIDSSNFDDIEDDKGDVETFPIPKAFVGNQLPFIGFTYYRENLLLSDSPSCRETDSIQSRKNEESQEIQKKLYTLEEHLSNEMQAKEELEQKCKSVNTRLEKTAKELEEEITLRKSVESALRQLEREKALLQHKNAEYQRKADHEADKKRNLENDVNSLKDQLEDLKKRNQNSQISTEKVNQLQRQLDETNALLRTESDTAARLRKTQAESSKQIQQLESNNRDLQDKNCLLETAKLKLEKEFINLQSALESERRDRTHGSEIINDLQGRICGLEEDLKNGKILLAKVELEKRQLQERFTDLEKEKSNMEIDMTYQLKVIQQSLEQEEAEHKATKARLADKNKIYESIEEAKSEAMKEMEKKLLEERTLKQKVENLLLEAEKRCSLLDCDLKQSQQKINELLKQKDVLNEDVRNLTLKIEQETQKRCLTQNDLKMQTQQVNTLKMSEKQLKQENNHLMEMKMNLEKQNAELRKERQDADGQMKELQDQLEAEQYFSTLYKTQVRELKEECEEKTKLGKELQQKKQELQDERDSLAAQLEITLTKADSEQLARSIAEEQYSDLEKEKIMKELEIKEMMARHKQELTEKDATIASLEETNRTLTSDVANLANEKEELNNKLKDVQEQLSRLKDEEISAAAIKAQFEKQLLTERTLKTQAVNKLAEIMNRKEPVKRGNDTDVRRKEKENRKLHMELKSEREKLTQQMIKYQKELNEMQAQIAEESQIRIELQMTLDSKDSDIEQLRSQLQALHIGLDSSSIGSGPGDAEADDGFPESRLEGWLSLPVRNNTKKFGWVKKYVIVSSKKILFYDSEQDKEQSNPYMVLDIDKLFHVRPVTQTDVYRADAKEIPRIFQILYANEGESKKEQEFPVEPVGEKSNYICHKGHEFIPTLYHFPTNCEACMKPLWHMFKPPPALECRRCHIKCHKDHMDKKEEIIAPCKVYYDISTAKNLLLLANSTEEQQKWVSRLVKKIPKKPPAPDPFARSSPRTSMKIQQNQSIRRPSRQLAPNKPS
PKA kinase inh: PKA (human) kinase inhibition; P17612; hit rate 0.1% among 65,000; inhibition, % at 6 µM; PKA Kemptide phosphorylation, Kinase-Glo ATP luminescence; AID 524;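 active means inhibition above the screen-wide mean inhibition plus 3 SD, cut at about 21% in these data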
D1 allo mod: allosterically modulates the human D1 dopamine receptor. hit rate 5.9% among 58,000. P21728. B-score at 10 µM. AID 641. HEK293 D1, CRE-luciferase, dopamine EC30 potentiation; actives deviate in either direction;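 active means luminescence count or its row- and column-corrected plate score outside the 99.7% band of the plate's sample wells, on either side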
DAT uptake mod: modulates human dopamine transporter uptake under cocaine | Q01959 | LLC-PK1 hDAT cells, [14C]-dopamine uptake with cocaine IC80; actives deviate in either direction | B-score at 10 µM | hit rate 1.3% among 110,000 | AID 449768;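 active means Z score or B-score, a plate-position-corrected score, falls beyond the plate's 99.7% confidence bounds, in either direction; inactive means both scores lie inside the 99.7% bounds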;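 further: scored against the spread of the other compound wells on the same plate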
D1 PAM confirm: D1 receptor (human) allosteric modulation, confirmed; shares compounds with D1 allo mod; HEK293 D1 CRE-luciferase, dopamine EC30 potentiation; active compounds read high; luminescence at 10 µM; hit rate 88% among 2,200;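 active means luminescence in either of two replicates above the same-plate mean plus 3 SD of the low-dose dopamine control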
D1 ag no DA: activates D1 CRE-luciferase signal without dopamine present. shares compounds with D1 allo mod. HEK293 D1 CRE-luciferase, luminescence, no dopamine; active compounds read high. luminescence at 10 µM. hit rate 0.8% among 1,900. AID 646; in the data active means luminescence above about 3900
Isoprot counter: alters isoproterenol CRE-luciferase response in HEK293 cells; hit rate 63% among 2,200; calls only at 10 µM; AID 647; HEK293 D1 CRE-luciferase, isoproterenol EC30 counter-screen; shares compounds with D1 allo mod;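 active means luminescence in either replicate above plate mean of wells with a partly effective reference agonist dose plus 3 SD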;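 further: isoproterenol raises cAMP through native beta-adrenoceptor Gs so signal bypasses D1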
Numbers without * were called inactive; i = inactive; . = no result shown; + = active, no number.

SMILES | ROCK2 blocker | PKA kinase inh | D1 allo mod | DAT uptake mod | others
CCOc1ccc(OCC)c(NC(=O)CC2Oc3ccc(C)cc3NC2=O)c1 (stereo not given) | -1 | 6 | 2.7* | -1.4 | D1 PAM confirm=6392;D1 ag no DA=1720;Isoprot counter=i
CN(C)CCCN(C(=O)c1cccs1)c1nc(-c2ccccc2)cs1 | 5 | -8 | -4.8* | 1.4
Cc1ccnn2c(-c3ccccc3)c3c(=O)n(C)c(=O)n(C)c3c12 | 2 | 1 | 9.1* | -0.35 | D1 PAM confirm=12160*;D1 ag no DA=1656;Isoprot counter=+
COCCCNC(=O)C1C2C=CC3(CN(Cc4ccc(C)cc4)C(=O)C13)O2 (stereo not given) | . | 6 | -1.4 | -0.96
CCOC(=O)c1sc(N(Cc2ccccc2)C(=O)CSc2nnc(C3CC3)n2N)nc1C | . | 7 | 6.2* | 0.22 | D1 PAM confirm=18736*;D1 ag no DA=1688;Isoprot counter=+
O=C(CCCc1ccccc1)NCCN1CCOCC1 | 7 | 10 | 0.11 | -0.64
C=C1CCN([C@H](C(=O)NCc2ccc(OC)cc2)C(C)C)S(=O)(=O)c2ccccc21 | . | . | . | -0.0056
O=C(NCC1CCCO1)c1nnc(Cc2ccc(F)cc2)o1 (stereo not given) | 4 | 7 | -0.65 | .
Cc1ccc(-n2nc3c(c2NC(=O)c2ccc(Br)o2)CSC3)c(C)c1 | . | -4 | 4.8* | -0.49 | D1 PAM confirm=5856;D1 ag no DA=1520;Isoprot counter=i
CCO/N=C(\C)c1c(O)c(CC)c(-c2ccccc2)n(-c2ccccc2)c1=O | . | . | . | 2.7*
CCC(C)N(C(=O)CSc1nc(-c2ccccc2)cs1)C1CCS(=O)(=O)C1 (stereo not given) | . | . | . | 1.2
Cc1csc2c(C#N)c(=O)c3c(n12)CCC3 | 4 | 9 | 4.4* | -0.8 | D1 PAM confirm=6564*;D1 ag no DA=1476;Isoprot counter=i
Cc1nc(NC(=O)CSc2ccccc2N)sc1C | 5 | 13 | 0.014 | 0.4
Cc1noc(C)c1CSc1nnc(-c2cc(Cl)ccc2Cl)n1N | . | 4 | 9.5* | -0.58 | D1 PAM confirm=25992*;D1 ag no DA=1756;Isoprot counter=+
O=C(Nc1ccc(O)c2c(=O)cc(-c3cccc(Cl)c3)oc12)c1ccccc1Cl | . | . | . | -0.085
O=C(CCNS(=O)(=O)c1ccc(Br)s1)N1CCN(c2ccccc2)CC1 | 5 | 5 | 0.94 | -0.48
O=C1Nc2cc(Cl)ccc2Nc2cscc21 | . | . | . | -0.71
O=C(NCCc1ccccc1)c1cccnc1 | . | . | . | 0.56
C=CCSc1nc2ccccc2c(=O)[nH]1 | 2 | 5 | 3* | 0.94 | D1 PAM confirm=9580*;D1 ag no DA=1792;Isoprot counter=i
CCc1c(C)c(C#N)c2nc3ccccc3n2c1NCCN(C)C | -1 | 4 | 0.84 | 0.66
Cc1ccc(-c2ccc(/C=N/n3cnnc3)o2)cc1Cl | 3 | 0 | -1.6 | -0.58
NC1=NC[C@H](CC2CCCCC2)N1CCc1cc(C(F)(F)F)cc(C(F)(F)F)c1 | . | . | . | 0.25
COc1ccc2c(Cl)c(C(N)=O)sc2c1 | 50* | 29* | 7.3* | -0.62 | D1 PAM confirm=15304*;D1 ag no DA=1792;Isoprot counter=+
Cc1ccc(/C=[N+](/[O-])C2SC(=S)N(C)C2(C)C)cc1 (stereo not given) | . | . | . | -0.25
CCOC(=O)c1sc2ccc(S(=O)(=O)N3CCOCC3)cc2c1N | . | 2 | 6.7* | -0.99 | D1 PAM confirm=5484;Isoprot counter=+
SMILES | ROCK2 blocker | PKA kinase inh | D1 allo mod | DAT uptake mod | others
CCC1S/C(=C(\C#N)C(=O)NCc2ccco2)N(c2ccc(F)cc2)C1=O (stereo not given) | 2 | 9 | 1.3 | 0.47
CCNc1nc2c(c(=O)n(Cc3ccccc3)c(=O)n2C)n1Cc1ccccc1 | 2 | 7 | 4.4* | 3* | D1 PAM confirm=8220*;D1 ag no DA=1508;Isoprot counter=+
Nc1nc(-c2ccc(Cl)cc2)cc(C(F)(F)F)n1 | -4 | -4 | 19* | -0.0098 | D1 PAM confirm=19568*;D1 ag no DA=1592;Isoprot counter=+
CCCc1cc(Nc2cccc(OCC)c2)n2ncnc2n1 | 5 | 14 | 3.2* | 0.2 | D1 PAM confirm=11224*;D1 ag no DA=1788;Isoprot counter=+
COc1ccc(C(=O)OCC(=O)Nc2ccc(F)c(F)c2F)cc1OC | . | . | . | -1.1
COc1ccc(NC(=O)CNS(=O)(=O)c2cccc3nonc23)c(OC)c1 | . | 2 | . | -0.02
CCc1nnc(NC(=O)c2ccncc2)s1 | 0 | 1 | 2.8* | -0.68 | D1 PAM confirm=4640;D1 ag no DA=1208;Isoprot counter=i
CCOc1cc(-c2noc(CCC(=O)Nc3cccnc3)n2)ccc1OC | 1 | 1 | 18* | 1.3 | D1 PAM confirm=17716*;D1 ag no DA=1472;Isoprot counter=+
CCOc1ccc(-c2noc(CCC(=O)NC)n2)cc1OCC | 4 | 7 | 12* | -0.49 | D1 PAM confirm=19240*;D1 ag no DA=1568;Isoprot counter=+
CCO[C@H]1OC(C(N)=O)=C[C@@H](C)[C@@H]1CCCO | . | . | . | -1.8
O=C(Nc1nnc(-c2ccccc2Cl)o1)c1cccnc1 | -2 | -2 | -1.1 | -0.013
Cc1ccc(C(=O)NC(=S)Nc2ccc(Oc3ccc(Cl)cc3)cc2)cc1 | . | . | . | -0.078
O=C(/C=C/NNC(=O)c1ccccc1)c1ccccc1 | . | . | . | 0.59
